# Experimental data: ChEMBL document CHEMBL3433997, “St. Jude Leishmania screening dataset” (2016)
# Biological target: Solute carrier family 2, facilitated glucose transporter member 1 (Homo sapiens) (UniProt P11166)
# Test: ST_JUDE_LEISH: Cytotoxicity at 2uM final concentration against transgenic Leishmania Mexicana promastigotes LmGLUT1 that are glucose transport deficient and complemented with the human glucose transporter GLUT1. Activity is measured by DNA content using SYBR green in vitro
# Assay type: functional
# Solute carrier family 2, facilitated glucose transporter member 1 (Homo sapiens), sequence (P11166 whole entry): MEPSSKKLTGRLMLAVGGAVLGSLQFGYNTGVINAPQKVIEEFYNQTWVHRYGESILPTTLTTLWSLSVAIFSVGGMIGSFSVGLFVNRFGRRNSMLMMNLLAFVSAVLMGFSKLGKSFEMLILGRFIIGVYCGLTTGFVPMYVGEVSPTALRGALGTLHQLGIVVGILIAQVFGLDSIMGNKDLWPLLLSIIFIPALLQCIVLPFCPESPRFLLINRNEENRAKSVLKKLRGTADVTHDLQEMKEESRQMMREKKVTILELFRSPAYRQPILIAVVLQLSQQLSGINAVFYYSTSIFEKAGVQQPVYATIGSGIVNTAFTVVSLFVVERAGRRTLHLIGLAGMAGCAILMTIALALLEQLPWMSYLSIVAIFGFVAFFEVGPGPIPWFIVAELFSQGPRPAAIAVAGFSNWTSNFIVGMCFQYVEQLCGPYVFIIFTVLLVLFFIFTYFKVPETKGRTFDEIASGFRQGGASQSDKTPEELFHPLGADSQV
row,Compound,inhibition
1,Cc1nn(-c2ccccc2)c2nc(-c3ccccc3)cc(C(=O)N3CCOCC3)c12,1.26%
2,CCOC(=O)c1ccc(N2CCN(CCCNC(=O)/C(=C/C=C/c3cc4cc(Cl)c(Cl)cc4[nH]3)OC)CC2)cc1,2.48%
3,Cc1ccccc1N1CCN(c2ccc(C(=O)NC(C)C)cn2)CC1,0.52%
4,Cc1cc(NC(=O)c2ccco2)ccc1OC1CCN(Cc2ccc(F)cc2)CC1,4.89%
5,CCOc1ccc(NC(=O)c2cn3nc(-c4ccc(OCC)cc4)cc3nc2C2CCNCC2)cc1,1.5%
6,CCCCCCN1CCC(CNCc2cccc([N+](=O)[O-])c2)CC1,5.28%
7,CCCC(=O)Nc1ccc(OCCCCN(Cc2ccccc2C(F)(F)F)c2ccc(C(F)(F)F)c(C#N)c2)cc1,6.19%
8,COc1cccc(C2CCN(CCCCNC(=O)c3ccc(NC(=O)c4ccc(Cl)cc4)cc3)CC2)c1,2.77%
9,Cc1nc2ccccc2c(=O)n1/N=C/c1ccccc1[N+](=O)[O-],3%
10,CC(C)NCc1ccc(-c2cccc(NC(=O)c3ccc(C#N)cc3)c2)cc1,6.75%
11,Cc1c(S(=O)(=O)Nc2ccc3nccc(N4CCN[C@H](C)C4)c3c2)sc2ccc(Cl)cc12,-0.53%
12,Cc1cc(NC(=O)c2cccs2)ccc1OC1CCN(Cc2ccccc2)C1 (stereo not given),0.25%
13,Cc1ccccc1C1CCN(C2CCC(NC(=O)/C=C/c3ccc4c(c3)OC(F)(F)O4)CC2)CC1 (stereo not given),0.14%
14,CCN(CCNC(=O)Nc1cc(C(F)(F)F)cc(C(F)(F)F)c1)c1cccc(C)c1,5.44%
15,CCCCCC(C)NC[C@@H](O)[C@H](Cc1ccccc1)NC(=O)c1cc(NCC)cc(N2CCCCS2(=O)=O)c1 (stereo not given in full),-0.71%
16,CN1CCC(N2CCN(CCOc3cc(NC(=O)/C=C/c4ccccc4Cl)ccc3Br)CC2)CC1,0.25%
17,CCc1c(CCNCCCCCCNCCc2ccc(OC)c(OC)c2C)ccc(OC)c1OC,10.2%
18,Cc1cc(NCCCCCCNc2cc(C)nc3c(C)cccc23)c2cccc(C)c2n1,3.76%
19,CC1(C)NC(N)=NC(=N)N1OCCOc1ccc2ccccc2c1,0.95%
20,OC(CNc1ccnc(Nc2ccc(Cl)cc2)n1)c1ccc(C(F)(F)F)cc1 (stereo not given),4.91%

row,Compound,inhibition
1,O=C(Nc1cc(Cl)ccc1O)c1cnn2c(C(F)(F)F)cc(-c3cccs3)nc12,2.61%
2,COc1ccc(Cl)c(CC2c3cc(O)c(Cl)cc3CCN2C)c1 (stereo not given),-0.53%
3,CCCCCCn1c2c(c(=N)c3c1CCC3)CCC2,86.4%
4,O=C(Nc1ccc2c(c1)CCN2C1CCN(Cc2ccc(O)cc2)C1)c1ccco1 (stereo not given),0.95%
5,CCN(CC)CCNc1ccnc2ccc3ccccc3c12,1.6%
6,CN1CCN(CC(=O)Nc2ccc(-c3ccc(-c4nc5ccccc5[nH]4)cc3)cc2)CC1,8.17%
7,COc1ccc(NS(=O)(=O)c2cc(NC(=O)Cn3ccccc3=O)ccc2N2CCCCC2)cc1,2.57%
8,COc1cccc(C(O)CNc2ccnc(Nc3cccc(-c4csc(C)n4)c3)n2)c1 (stereo not given),1.26%
9,CCCCC(=O)NC(c1cccs1)c1cc(Cl)c2cccnc2c1O (stereo not given),8.63%
10,COc1ccc2c(NN=Cc3ccccc3F)ccnc2c1,3.28%
11,Cc1cc(CNCCCCCCNCc2cccc([N+](=O)[O-])c2)ccc1O,10.5%
12,N=C1N=C(N)NCN1OCc1ccc(Cl)c(Cl)c1,3.39%
13,CCN(CC)CCNC(=O)c1ccc(NC(=O)c2cc(-c3ccncc3)nc3ccccc23)cc1,0.16%
14,O=C(Oc1ccc(C2CNCCc3c2cc(OC(=O)c2ccc(O)cc2)c(OC(=O)c2ccc(O)cc2)c3Cl)cc1)c1ccc(O)cc1 (stereo not given),4.39%
15,Cc1cccc2nc(-c3ccc(-c4cccc(NC(=O)c5cnccc5C(F)(F)F)c4)cc3)[nH]c12,11.2%
16,CCOC(=O)C1=C(C)N=c2sc(=Cc3cc(Cl)ccc3O)c(=O)n2C1c1ccc2c(c1)OCO2 (stereo not given),0.16%
17,O=C(CCCCCNC(=O)c1ccc(O)c(-c2ccc(Cl)c(Cl)c2)c1)NCc1cccc2ccccc12,2.63%
18,CCOc1ccc(C=CC(=O)Nc2ccc3nc(N4CCOCC4)cc(C)c3c2)cc1OC,10.1%
19,CC(C)(C)c1ccc(NC(=O)Nc2ccc(Cn3ncc(N4CCCNCC4)c(Cl)c3=O)cc2)cc1,6.36%
20,CN(C)CCCc1cc(NC(=O)Nc2cccc(Cl)c2Cl)ccc1I,1.65%

# Biological target: Hexose transporter 1 (Plasmodium falciparum) (UniProt O97467)
# Test: ST_JUDE_LEISH: Cytotoxicity at 2uM final concentration against transgenic Leishmania Mexicana promastigotes LmPfHT that are glucose transport deficient and complemented with the Plasmodium falciparum hexose transporter. Activity is measured by DNA content using SYBR green in vitro
# Assay type: functional
row,Compound,inhibition
1,Cc1nn(-c2ccccc2)c2nc(-c3ccccc3)cc(C(=O)N3CCOCC3)c12,0.16%
2,CCOC(=O)c1ccc(N2CCN(CCCNC(=O)/C(=C/C=C/c3cc4cc(Cl)c(Cl)cc4[nH]3)OC)CC2)cc1,3.47%
3,Cc1ccccc1N1CCN(c2ccc(C(=O)NC(C)C)cn2)CC1,-0.59%
4,Cc1cc(NC(=O)c2ccco2)ccc1OC1CCN(Cc2ccc(F)cc2)CC1,3.02%
5,CCOc1ccc(NC(=O)c2cn3nc(-c4ccc(OCC)cc4)cc3nc2C2CCNCC2)cc1,2.58%
6,CCCCCCN1CCC(CNCc2cccc([N+](=O)[O-])c2)CC1,9.36%
7,CCCC(=O)Nc1ccc(OCCCCN(Cc2ccccc2C(F)(F)F)c2ccc(C(F)(F)F)c(C#N)c2)cc1,5.86%
8,COc1cccc(C2CCN(CCCCNC(=O)c3ccc(NC(=O)c4ccc(Cl)cc4)cc3)CC2)c1,2.82%
9,Cc1nc2ccccc2c(=O)n1/N=C/c1ccccc1[N+](=O)[O-],1.45%
10,CC(C)NCc1ccc(-c2cccc(NC(=O)c3ccc(C#N)cc3)c2)cc1,4.9%
11,Cc1c(S(=O)(=O)Nc2ccc3nccc(N4CCN[C@H](C)C4)c3c2)sc2ccc(Cl)cc12,0.48%
12,Cc1cc(NC(=O)c2cccs2)ccc1OC1CCN(Cc2ccccc2)C1 (stereo not given),-0.44%
13,Cc1ccccc1C1CCN(C2CCC(NC(=O)/C=C/c3ccc4c(c3)OC(F)(F)O4)CC2)CC1 (stereo not given),5.21%
14,CCN(CCNC(=O)Nc1cc(C(F)(F)F)cc(C(F)(F)F)c1)c1cccc(C)c1,4.69%
15,CCCCCC(C)NC[C@@H](O)[C@H](Cc1ccccc1)NC(=O)c1cc(NCC)cc(N2CCCCS2(=O)=O)c1 (stereo not given in full),1.3%
16,CN1CCC(N2CCN(CCOc3cc(NC(=O)/C=C/c4ccccc4Cl)ccc3Br)CC2)CC1,2.87%
17,CCc1c(CCNCCCCCCNCCc2ccc(OC)c(OC)c2C)ccc(OC)c1OC,9.23%
18,Cc1cc(NCCCCCCNc2cc(C)nc3c(C)cccc23)c2cccc(C)c2n1,7.91%
19,CC1(C)NC(N)=NC(=N)N1OCCOc1ccc2ccccc2c1,-0.86%
20,OC(CNc1ccnc(Nc2ccc(Cl)cc2)n1)c1ccc(C(F)(F)F)cc1 (stereo not given),4.91%

row,Compound,inhibition
1,O=C(Nc1cc(Cl)ccc1O)c1cnn2c(C(F)(F)F)cc(-c3cccs3)nc12,4.71%
2,COc1ccc(Cl)c(CC2c3cc(O)c(Cl)cc3CCN2C)c1 (stereo not given),-0.87%
3,CCCCCCn1c2c(c(=N)c3c1CCC3)CCC2,85.9%
4,O=C(Nc1ccc2c(c1)CCN2C1CCN(Cc2ccc(O)cc2)C1)c1ccco1 (stereo not given),2.04%
5,CCN(CC)CCNc1ccnc2ccc3ccccc3c12,6.78%
6,CN1CCN(CC(=O)Nc2ccc(-c3ccc(-c4nc5ccccc5[nH]4)cc3)cc2)CC1,6.39%
7,COc1ccc(NS(=O)(=O)c2cc(NC(=O)Cn3ccccc3=O)ccc2N2CCCCC2)cc1,3.46%
8,COc1cccc(C(O)CNc2ccnc(Nc3cccc(-c4csc(C)n4)c3)n2)c1 (stereo not given),-0.04%
9,CCCCC(=O)NC(c1cccs1)c1cc(Cl)c2cccnc2c1O (stereo not given),8.32%
10,COc1ccc2c(NN=Cc3ccccc3F)ccnc2c1,2.8%
11,Cc1cc(CNCCCCCCNCc2cccc([N+](=O)[O-])c2)ccc1O,9.56%
12,N=C1N=C(N)NCN1OCc1ccc(Cl)c(Cl)c1,1.71%
13,CCN(CC)CCNC(=O)c1ccc(NC(=O)c2cc(-c3ccncc3)nc3ccccc23)cc1,-0.76%
14,O=C(Oc1ccc(C2CNCCc3c2cc(OC(=O)c2ccc(O)cc2)c(OC(=O)c2ccc(O)cc2)c3Cl)cc1)c1ccc(O)cc1 (stereo not given),5.32%
15,Cc1cccc2nc(-c3ccc(-c4cccc(NC(=O)c5cnccc5C(F)(F)F)c4)cc3)[nH]c12,10.4%
16,CCOC(=O)C1=C(C)N=c2sc(=Cc3cc(Cl)ccc3O)c(=O)n2C1c1ccc2c(c1)OCO2 (stereo not given),0.7%
17,O=C(CCCCCNC(=O)c1ccc(O)c(-c2ccc(Cl)c(Cl)c2)c1)NCc1cccc2ccccc12,2.12%
18,CCOc1ccc(C=CC(=O)Nc2ccc3nc(N4CCOCC4)cc(C)c3c2)cc1OC,9.63%
19,CC(C)(C)c1ccc(NC(=O)Nc2ccc(Cn3ncc(N4CCCNCC4)c(Cl)c3=O)cc2)cc1,6.82%
20,CN(C)CCCc1cc(NC(=O)Nc2cccc(Cl)c2Cl)ccc1I,5.95%
